40 molecules from PubChem BioAssay (NCI) can be followed below.

The panel holds about 83,000 compounds, 20% with a hit somewhere; the sample as a whole holds those more often.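 Testing used 96-well plates and a 48-hour single-concentration exposure. Example: -40 means 40% of the starting cells died.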 Unmarked numbers belong to inactive results. Active and inactive are the calls of the source.

The test system of this assay is BT-549 breast. Description: NCI-60 one-dose screen, 48 h (100 = growth as untreated, 0 = no growth, -100 = all killed). As to conditions: 10 µM unless noted. As for the experimental part:
Growth inhibition of the BT-549 human tumor cell line is measured as a screen for anti-cancer activity. Cells are grown in 96 well plates and exposed to the test compound for 48 hours. Compounds are tested at a single concentration, which is 10^-5 M for most compounds. The reported endpoint is percent growth (GI% or GIPRCNT), where numbers from 0 - 100% represent growth inhibition, and numbers from -100% - 0 represent cell death. For example, a value of 40 represents 60% growth inhibition. A value of 0 means no net growth occurred over the course of the experiment. A value of -40 indicates 40% of cells at the beginning of the experiment died by the end of the experiment. A value of -100 means all cells are dead at the end of the experiment.
NCI-60 Human Tumor Cell Lines Screen was performed using the standard one-dose NCI protocol, which is described in more detail at https://dtp.cancer.gov/discovery_development/nci-60/default.htm.
Compounds with GIPRCNT values below 10 were considered active. Activity score was based on GIPRCNT using the following formula: […]
Score is 0 for GIPRCNT values of 100 or above, 50 for GIPRCNT values of 0, and 100 for GIPRCNT values of -100.
Consider `FC(F)(F)Oc1ccc2c(c1)C[C@H]1C[C@@H](c3ccoc3)N2O1`, for which the growth is 112%.

Regarding `COc1cc(C2C3=C(COC3=O)N(CCO)c3cc4c(cc32)OCO4)cc(OC)c1O` (stereo not given), the growth is 59.9%.

Regarding `C=CC(=O)N1CC2(CC(n3nc(-c4ccc(Oc5ccccc5)cc4)c4c(N)ncnc43)C2)C1`, the growth was 29.9%.

Regarding `COc1cccc(Nc2nc(NCCO)c3ccccc3n2)c1`, the growth is 72.9%.

In the case of `CSC1=CC(=O)c2ccccc2C1=O`, the growth is 92.3%.

As to `COc1cc(-c2nc(Nc3nc4ccccc4[nH]3)nc(N)c2C#N)cc(OC)c1OC`, the growth is 71.3%.

Take `Cc1nc(NC(=O)COc2cccc(/C=C3\COc4ccccc4C3=O)c2)sc1C`: the growth was -68.5% (active).

In the case of `COc1ccc(CSc2nc3cc(OC)c(OC)cc3c(=O)n2-c2ccc(Cl)cc2)cc1`, the growth was 100%.

As to `O=C(NCc1cccnc1)c1ccc([N+](=O)[O-])o1`, the growth was 4.28% (active).

For `COc1cc(-c2ccc3cc(OC)c(OC)c(OC)c3c2)cc(OC)c1OC`, the growth is 72.2%.

Regarding `COc1ccc(/C=C2\CN(Cc3cn(CCCNc4ccnc5cc(Cl)ccc45)nn3)C/C(=C\c3ccc(OC)cc3)C2=O)cc1`, the growth is 44.3%.

For `Clc1ccc(Nc2nc(Nc3ccccc3)nc(Nc3ccc(-c4cc(-c5ccc(Cl)cc5)on4)cc3)n2)cc1`, the growth is 59.1%.

`COc1cc(C2=NN(c3ccc(S(N)(=O)=O)cc3)C(c3ccc(Cl)cc3)C2)cc(OC)c1OC` (stereo not given): the growth was 57.9%.

For `CC(=O)Nc1ccc(Sc2ccc([N+](=O)[O-])o2)cc1`, the growth is 32.6%.

In the case of `COc1ccc(OC2=CC(=O)c3ccc(C)nc3C2=O)cc1`, the growth is 90.7%.

For the molecule `O=c1[nH]c(=S)c2c(n1CCCO)CCC2`, the growth is 107%.

With `CCOC(=O)C1=C(C)N2C(=NC3=C(CCCC/C3=C\c3ccccc3)C2c2ccccc2)S1` (stereo not given), the growth is 99.1%.

On to `COC(=O)[C@@]12CC[C@@H](C)[C@]3(C[C@@H](c4ccoc4)OC3=O)[C@H]1CC[C@@H]1O[C@@]12C`, for which the growth is 101%.

In the case of `CN(C)c1ccc(/C=C(\C#N)c2cc3ccccc3n2C)cc1`, the growth is 37.6%.

As for `CC(=O)c1cc(C)c(OC(=O)c2ccccc2)c(C)c1`, the growth is 97.6%.

For the molecule `COC(=O)CCC(=O)c1ccccc1`, the growth is 107%.

As to `COc1cc(/C=N/NC(=O)c2cnn3c2NC(c2ccccc2)C3)cc(OC)c1OC` (stereo not given), the growth was 60.2%.

Regarding `Cc1nn(-c2ccccc2)c2nc3nc4c(c(N)c3c(-c3ccc(Cl)cc3)c12)CCC4`, the growth was 114%.

Consider `COc1ccc(/C=C2\SC(=O)N(CN3CCN(c4cc5c(cc4F)c(=O)c(C(=O)O)cn5C4CC4)CC3)C2=O)cc1`, for which the growth is 86.4%.

Turning to `Cc1nc2cc(Nc3nc(NCCO)nc(Nc4ccc(F)cc4)n3)ccc2n1Cc1ccccc1`, the growth is 101%.

`COc1ccc(/C=N/OCC(O)CN2CCC(O)CC2)cc1OC1CCCC1` (stereo not given): the growth was 88.7%.

On to `COc1ccc(/C=N/NC(=O)c2cnn(CC(O)Cc3ccccc3)c2N)cc1OC1CCCC1` (stereo not given), for which the growth was 75.7%.

Regarding `Cc1nn(-c2ccccc2)c2nc3nc4c(c(N)c3c(-c3ccc(Cl)cc3)c12)CCCC4`, the growth is 113%.

For `O=C1c2cc(S(=O)(=O)O)ccc2C(=O)c2c1cccc2[N+](=O)[O-]`, the growth is 98.3%.

On to `CCCCCn1c(=N)n(CC(O)COc2cccc(C)c2)c2ccccc21` (stereo not given), for which the growth was -16.9% (active).

Regarding `O=C1/C(=C/c2ccc([N+](=O)[O-])cc2)Oc2ccc(O)cc21`, the growth is 96.5%.

As to `COc1ccc(NC(=O)c2ccc3c(c2)nc(-c2ccc(Cl)cc2)n3-c2cc(C(C)(C)C)[nH]n2)cc1`, the growth is 81.3%.

For `COc1ccc(Nc2nc(NCCNc3ccnc4cc(Cl)ccc34)nc(N3CCOCC3)n2)cc1`, the growth was 83.7%.

As for `COc1cc(/C=C/c2cc(/C=C/c3ccc(O)c(OC)c3)n(-c3ccccc3)n2)ccc1O`, the growth is -47.2% (active).

As to `N#Cc1ccc(C(F)(F)F)nc1N1CCC(C(=O)Nc2ccc(Cl)cc2)CC1`, the growth is 70.8%.

Regarding `CN1CCN(C(=O)OCCOCCOC(=O)N2CCN(C)CC2)CC1`, the growth is 98.7%.

As to `CCCCC(CCCC)(S(=O)(=O)CC)S(=O)(=O)CC`, the growth was 96.6%.

With `C[C@]1(CO)C[C@@H](O)C[C@]2(C)[C@@H]1CC[C@@]13C[C@@H]4[C@@H](C[C@H]12)[C@]4(C)C3`, the growth is 98.8%.

Turning to `COc1ccc(-c2c(-c3cc4c(c(OC)c3OC)OCO4)noc2N)cc1`, the growth was 60.1%.

Consider `CCOC(=O)C(CC(c1ccccc1)N1CCCCC1)[N+](=O)[O-]` (stereo not given), for which the growth is 94.8%.
